D2 PAM-1: D2 dopamine receptor (human) potentiation; P14416; HEK293 T-REx D2, calcium flux, EC20 dopamine potentiation; potentiation, % at 10 µM; hit rate 0.34% among 340,000; AID 485347;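 active = potentiation over 3 SD above the plate norm, cut at about 30% in these data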; also: 0% is about no effect
Target sequence (P14416 whole entry, looked up): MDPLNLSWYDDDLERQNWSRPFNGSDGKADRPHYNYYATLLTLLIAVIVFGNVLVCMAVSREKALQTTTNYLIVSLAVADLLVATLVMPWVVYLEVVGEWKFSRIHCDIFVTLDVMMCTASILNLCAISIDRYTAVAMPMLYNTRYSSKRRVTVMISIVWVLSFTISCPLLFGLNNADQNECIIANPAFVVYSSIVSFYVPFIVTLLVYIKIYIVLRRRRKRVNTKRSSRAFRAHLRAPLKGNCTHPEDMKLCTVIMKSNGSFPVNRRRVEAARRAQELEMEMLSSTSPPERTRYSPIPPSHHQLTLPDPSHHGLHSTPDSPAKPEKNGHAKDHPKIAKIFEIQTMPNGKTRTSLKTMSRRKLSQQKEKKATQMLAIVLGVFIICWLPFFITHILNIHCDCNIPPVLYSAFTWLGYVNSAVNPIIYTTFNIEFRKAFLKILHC
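Cells plated with tetracycline inducer and held overnight at 30 C; calcium dye loaded 30–90 min at room temperature; baseline taken, compound added and read 180 s; EC20 dopamine then added and read 180 s.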
D2 ag-1: activates the human D2 dopamine receptor | HEK293 T-REx D2 cells, calcium flux agonist mode | activation, % at 2 µM | hit rate 0.53% among 340,000;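 active = activation over 3 SD above normal in the single-dose calcium agonist read, cut at about 30% in these data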; also: 0% is about no effect
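Agonism is scored from calcium flux in a force-coupled, inducible HEK293 cell line expressing D2, read kinetically for 180 s after compound addition against dopamine controls.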
D2 ag-2: human D2 receptor agonism in beta-arrestin assay; DiscoveRx PathHunter D2 beta-arrestin, luminescence, 90 min; 100% = 57 uM dopamine signal; hit rate 0.084% among 360,000; P14416; activation, % (no concentration beside the values); AID 624465; in the data active = activation above about 40%; inconclusive = between about 15% and that limit
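DiscoveRx PathHunter D2 beta-arrestin cells (2,100/well) attached overnight, then compound-stimulated 90 min at 37 C in HBSS/10 mM HEPES/0.1% Tween-20 buffer; beta-galactosidase complementation read by luminescence after 1 h at ambient temperature. Dopamine 57 uM final (EC100) as control.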
D2 PAM-2: human D2 receptor positive allosteric modulation; potentiation, % (test concentration not listed); hit rate 0.23% among 360,000; DiscoveRx D2 beta-arrestin cells, luminescence, 90 min; 100% = 57 uM dopamine signal; AID 624464; in the data active = potentiation above about 50%; inconclusive = mostly about 30% to 49%
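D2 cells co-treated with compound plus 50 nM dopamine (EC20) for 90 min at 37 deg C to detect potentiation. Beta-arrestin recruitment was read as enzyme-fragment luminescence after 1 h at ambient temperature. Full response was set by 57 uM dopamine.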
D2 antagonist: antagonizes the human D2 dopamine receptor. hit rate 2% among 340,000. AID 485344. inhibition, % at 10 µM. P14416. HEK293 TREx D2 cells, calcium flux, dopamine EC80; in the data active = inhibition above about 30%; inactive = below that, where a call was filed; also: 0% is about no effect
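Compounds are added to dye-loaded, induced HEK293 T-REx cells coupled to calcium release via D2; after a 3 min kinetic read an EC80 dopamine stimulus is given and fluorescence is recorded for 3 more min.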
* hit, by the source's call; ? = inconclusive; · = no result given. Compounds with a hit are over-represented: about 2.4% of the library has one in this group of screens.

SMILES	D2 PAM-1	D2 ag-1	D2 ag-2	D2 PAM-2	D2 antagonist
O=C(NC1CCN(S(=O)(=O)c2ccc(Cl)cc2)CC1)C1CCCCC1	-6	2	0	-12	-10
CC(OCC(O)CN(C)CCOc1ccccc1)c1ccc(Cl)cc1 (stereo not drawn)	-23	32*	6	17	26
Cc1ccc(S(=O)(=O)Nc2cc3c(C(=O)Nc4ccccc4)c(C)oc3c3ccccc23)cc1	-3	1	13	84*	0
Cc1ccc2c(c1)N(C(=O)c1ccc(F)cc1)C(C)(C)CC2(C)c1ccccc1 (stereo not drawn)	-6	·	·	·	·
CCCCc1ccc(Nc2ncnc3c2cnn3-c2ccc(C)cc2)cc1	3	0	·	·	·
CCN(CC)CCNC(=O)Cn1ncc2c3ccccc3n(Cc3ccc(Cl)cc3)c2c1=O	1	-1	·	·	·
O=C(COC(=O)c1cc[n+]([O-])cc1)Nc1ccc(SC(F)F)cc1	-5	1	-1	0	31*
CN(C(=O)CSc1nnc(COc2ccccc2)o1)c1ccccc1	-1	-1	·	·	·
COc1ccc(N2CCN(S(=O)(=O)c3ccc(F)c(C(=O)Nc4ccccc4Cl)c3)CC2)cc1	-15	0	·	·	·
COc1ccc(OC)c(NC(=O)CN(c2ccccc2OC)S(=O)(=O)c2ccc(C)cc2)c1	3	-1	·	·	·
COCCCn1c(N)c(-c2nc3ccccc3n2C)c2nc3ccccc3nc21	-10	39*	0	-4	14
COc1cc(CCC(=O)OCC(=O)Nc2ccc(C(N)=O)cc2)cc(OC)c1OC	3	0	6	7	39*
COc1cccc(Oc2nc(-c3ccccc3O)nc3ccccc23)c1	-6	-1	-3	5	43*
CC(C)(C)n1nnnc1CN1CCN2CCCC2C1 (stereo not drawn)	14	1	1	0	37*
CC(C)NC(=O)Cc1ccc(Br)cc1	4	1	-1	6	4
Cc1c(Cl)cccc1NC(=O)CCN1C(=O)c2ccccc2Sc2ncccc21	2	0	·	·	·
Nc1nonc1-n1nnc(C(=O)N/N=C/c2ccccc2Cl)c1CN1CCOCC1	43*	0	4	-9	4
CC(=O)c1ccc(OCC(O)CN2CCN(S(=O)(=O)c3c(C)cc(C)cc3C)CC2)cc1 (stereo not drawn)	2	1	1	-6	0
COc1ccc(-c2noc(N3CCC(C(=O)Nc4ccc(C)c(F)c4)CC3)n2)cc1OC	-4	0	·	·	·
O=C(NCC1c2ccccc2CCN1C(=O)CN1C(=O)c2ccccc2C1=O)C1CCCCC1 (stereo not drawn)	-5	0	-2	-10	30*
COc1ccc(NC(=O)c2ccc(-n3cncn3)c([N+](=O)[O-])c2)cc1OC	-2	-1	3	13	35*
Cc1cc(C)cc(Oc2nc3c(C)cccn3c(=O)c2/C=C(\C#N)c2nc3ccccc3s2)c1	13	-1	·	·	·
CCOc1ccc(CNC(=O)c2ccc3nc(C(C)C)oc3c2)cc1	1	-1	·	·	·
CCN(CC)CCNC(=O)C(=O)NCC(c1cccnc1)N1CCN(c2ccc(F)cc2)CC1 (stereo not drawn)	0	-1	·	·	·
CCC(Oc1ccc(C)cc1)C(=O)Nc1ccc(S(=O)(=O)Nc2nccs2)cc1 (stereo not drawn)	42*	2	-3	-6	14
SMILES	D2 PAM-1	D2 ag-1	D2 ag-2	D2 PAM-2	D2 antagonist
COc1ccc(NC(=O)CSc2nc(O)c(Cc3ccccc3)c(=O)[nH]2)cc1	13	0	0	-15	53*
O=C(CSc1ccc(F)cc1)NNC(=O)c1ccccc1Br	-15	0	-5	-1	25
CC(C)Oc1cccc(C(=O)Nc2ccccc2N2CCOCC2)c1	-2	0	2	-2	33*
COc1ccc(C2C(C(=O)c3cccs3)=C(O)C(=O)N2c2cccc(C)n2)cc1 (stereo not drawn)	14	-2	2	-13	-2
O=C(COc1cc2oc(=O)c3c(c2cc1Cl)CCC3)Nc1ccc(CN2CCOCC2)cc1	30*	0	2	-1	-6
CC(=O)N(Cc1cccnc1)Cc1cc2ccccc2[nH]c1=O	-8	0	-1	-9	-9
COc1ccc(-c2cn3cccnc3n2)cc1NC(=O)c1c(F)cccc1F	-8	·	·	·	·
CC1CCN(CCCCOc2ccc(C(=O)c3ccccc3)cc2)CC1	-20	·	-3	-15	·
COc1ccc(C(NC(=O)CNC(C)=O)C(=O)Nc2ccc(C(C)C)cc2)cc1 (stereo not drawn)	-5	0	-1	-3	37*
CCS(=O)(=O)c1ccccc1C(=O)NC1CCCc2ccccc21 (stereo not drawn)	7	-2	3	-5	12
Cc1ccc(C)c(Cn2nc(-c3cc(C)ccc3C)ccc2=O)c1	-3	1	-1	-10	35*
Cc1ccc(NC(=O)c2cccc(N3C(=O)C4C5C=CC(C5)C4C3=O)c2)cc1C (stereo not drawn)	5	2	7	-4	5
O=Cc1c(C(=O)O)n(CC(=O)O)c2ccccc12	2	2	13	69*	-14
O=C(c1cccs1)N1CCN(C(=O)C2CCCO2)CC1 (stereo not drawn)	-7	7	-1	-1	37*
Cc1ccc(NC(=O)COC(=O)c2ccc(CN3CCCC3=O)cc2)c(Cl)c1	0	0	7	11	35*
CC(C)(C)C(=O)COC(=O)CCc1nc2ccccc2[nH]c1=O	11	1	3	1	31*
CN1CCCC(CC2Oc3ccccc3Sc3ccccc32)C1 (stereo not drawn)	-33	3	-6	-17	96*
Cc1ccc(/C=N/NC(=O)CNC(=O)c2cccc([N+](=O)[O-])c2C)o1	38*	1	-6	-5	2
Cn1nc(-c2ccccc2F)c2cc(C(=O)NCCc3ccc(Cl)cc3)sc21	2	1	·	·	·
Cc1csc(NC(=O)c2ccc3ccccc3n2)n1	16	7	-1	-7	10
CC1=CC(C)(C)Nc2ccc(OC(=O)CCN3C(=O)c4ccccc4C3=O)cc21	1	-1	?	131*	-1
COCC(=O)OC1CCn2c1nc1c2C(=O)C(C)=C(NC(C)=O)C1=O (stereo not drawn)	·	·	?	87*	·
Cc1cccc(NC(=O)C(=O)NCC(c2cccnc2)N2CCOCC2)c1 (stereo not drawn)	5	1	·	·	·
O=C(NCCOCCO)C(=O)Nc1c2c(nn1-c1ccc(F)cc1)CSC2	-7	1	·	·	·
Cc1ccc(C)c(NC(=O)c2cc(S(=O)(=O)N3CCN(c4cccc(Cl)c4)CC3)ccc2F)c1	24	·	·	·	·
COc1ccc(C2CC(O)(c3ccccc3)Oc3c(C)ccc(C)c32)cc1 (stereo not drawn)	21	1	-4	-3	4
CCN(CC(=O)Nc1ccc(NC(C)=O)cc1)C(=O)c1c(C)nn(-c2ccc(F)cc2)c1Cl	·	·	2	0	·

Bioassay records as filed in PubChem BioAssay.
